# Laboratory results taken from PubChem BioAssay (NCATS).
# Values joined by “and” are separate entries in the source; they are usually repeats but may differ in a detail not shown here. Equal entries are not always repeated. Values without a mark were called inactive. Records with an inconclusive call do not appear. Where a call stands in place of a potency, no number is given. Active and inactive are the calls of the source. Unless noted, the call rests on the fitted dose curve; in most records, active means well fitted curve in the direction sought with a large enough effect; inconclusive means small, poorly fitted or top-dose-only effect, or another doubt; inactive means no such curve, though single readings can be large; an effect the other way counts as inactive or inconclusive.
# Tests used:
# [1] = target: Calcium and integrin-binding protein 1 (Homo sapiens) (UniProt Q99828); test: Confirmatory qHTS for Identification of Calcium Integrin Binding Protein 1 (CIB1) Competitor (AID 1508617); further: nearly all actives have a fitted effect of over 65% in size
# Calcium and integrin-binding protein 1 (Homo sapiens), sequence (Q99828 whole entry, looked up): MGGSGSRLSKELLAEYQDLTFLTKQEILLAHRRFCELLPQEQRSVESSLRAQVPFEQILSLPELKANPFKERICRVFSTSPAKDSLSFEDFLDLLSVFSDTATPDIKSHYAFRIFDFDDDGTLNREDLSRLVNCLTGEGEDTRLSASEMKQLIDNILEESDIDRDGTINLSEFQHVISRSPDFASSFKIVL
# Procedure, shortened: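 Compounds at up to 114 uM final met 1 uM GST-tagged CIB1 for 15 min at room temperature (HEPES pH 7.4, 5 mM CaCl2). FITC-labelled alphaIIb peptide, 100 nM, added; polarization read after 15 min more.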
# [2] = Primary qHTS for small molecule stabilizers of the endoplasmic reticulum resident proteome: Secreted ER Calcium Modulated Protein (SERCaMP) assay (AID 1508630)
# Procedure, shortened: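 GLuc-SERCaMP-expressing SH-SY5Y cells, pretreated 16 h with compound, are challenged with thapsigargin to empty ER calcium stores; after 4 h, coelenterazine is added directly to the medium and luminescence is imaged.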
# [3] = target: Cytochrome P450 2D6 (Homo sapiens) (UniProt P10635); test: Cytochrome P450 family 2 subfamily D member 6 (CYP2D6) small molecule antagonists: luciferase biochemical (cell-free) qHTS assay (AID 1645840; active means well fitted curve in the direction sought with a large enough effect in the repeat runs; an effect the other way counts as inactive or inconclusive; further: potency means the concentration at half of the fitted maximal effect; nearly all actives have a fitted effect of over 55% in size)
# Cytochrome P450 2D6 (Homo sapiens), sequence (P10635 whole entry, looked up): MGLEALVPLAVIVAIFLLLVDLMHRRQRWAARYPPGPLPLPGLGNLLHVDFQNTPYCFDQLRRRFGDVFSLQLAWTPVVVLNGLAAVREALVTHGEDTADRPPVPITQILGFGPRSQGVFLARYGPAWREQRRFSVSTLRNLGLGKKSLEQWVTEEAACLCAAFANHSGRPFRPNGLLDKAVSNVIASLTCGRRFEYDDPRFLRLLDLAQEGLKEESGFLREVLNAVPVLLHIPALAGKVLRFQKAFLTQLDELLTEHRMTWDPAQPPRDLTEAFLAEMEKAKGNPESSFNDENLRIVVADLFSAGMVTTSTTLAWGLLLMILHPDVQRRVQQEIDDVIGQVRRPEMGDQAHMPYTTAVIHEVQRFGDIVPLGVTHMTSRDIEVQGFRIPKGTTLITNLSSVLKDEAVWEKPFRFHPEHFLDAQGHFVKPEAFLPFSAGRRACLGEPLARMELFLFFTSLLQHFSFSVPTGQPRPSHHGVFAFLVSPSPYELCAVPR
# Procedure, shortened: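 P450-Glo luminescent screen: recombinant CYP2D6 enzyme–proluciferin substrate mix preincubated with compound 10 min at room temperature, then NADPH regeneration added for 1 h at room temperature. Detection reagent added for 20 min; luciferin light read as relative luminescence units.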
# [4] = target: Cytochrome P450 2C9 (Homo sapiens) (UniProt P11712); test: Cytochrome P450 family 2 subfamily C member 9 (CYP2C9) small molecule antagonists: luciferase biochemical (cell-free) qHTS assay (AID 1645842; active means well fitted curve in the direction sought with a large enough effect in the repeat runs; an effect the other way counts as inactive or inconclusive; further: potency means the concentration at half of the fitted maximal effect; nearly all actives have a fitted effect of over 55% in size)
# Cytochrome P450 2C9 (Homo sapiens), sequence (P11712 whole entry, looked up): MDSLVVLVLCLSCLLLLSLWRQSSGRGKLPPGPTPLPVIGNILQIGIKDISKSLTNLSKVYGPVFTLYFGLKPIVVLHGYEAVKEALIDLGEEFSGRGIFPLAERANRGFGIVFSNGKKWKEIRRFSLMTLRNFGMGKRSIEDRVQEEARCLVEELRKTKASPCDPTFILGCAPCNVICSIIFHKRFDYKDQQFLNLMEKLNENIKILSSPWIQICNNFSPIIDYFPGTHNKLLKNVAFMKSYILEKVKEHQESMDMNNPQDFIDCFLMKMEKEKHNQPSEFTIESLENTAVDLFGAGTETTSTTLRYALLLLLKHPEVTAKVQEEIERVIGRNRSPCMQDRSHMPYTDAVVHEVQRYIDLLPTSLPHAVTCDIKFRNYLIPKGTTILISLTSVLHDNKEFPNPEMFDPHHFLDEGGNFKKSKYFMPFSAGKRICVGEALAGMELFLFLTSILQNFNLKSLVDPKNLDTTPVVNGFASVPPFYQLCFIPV
# Procedure, shortened: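 Luminescence, after 20 min with luciferin detection reagent, reflected CYP2C9 turnover during a 1 h NADPH-driven reaction at 37C. Enzyme-substrate mix contained 0.4% bovine serum albumin and was preincubated with compound 10 min at room temperature.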
# [5] = Primary qHTS for inhibitors of nuclear receptor binding SET domain protein 2 (NSD2) in an isogenic RCH-ACV NSD2 p.E1099K mutant (9B) (AID 1645876); further: nearly all actives have a fitted effect of over 70% in size; further: potency means the concentration at half of the fitted maximal effect
# [6] = Primary qHTS for inhibitors of nuclear receptor binding SET domain protein 2 (NSD2) in an RCH-ACV wild type WT cells (2C) (AID 1645877); further: nearly all actives have a fitted effect of over 70% in size; further: potency means the concentration at half of the fitted maximal effect
# [7] = qHTS to identify inhibitors of the type 1 interferon - major histocompatibility complex class I in skeletal muscle: primary screen against the NCATS Mechanism Interrogation Plate v5.0 (MIPE) Libary (AID 1347411); further: nearly all actives have a fitted effect of over 65% in size; further: potency means the concentration at half of the fitted maximal effect
# Procedure, shortened: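 Luminescence from HiBiT-tagged endogenous HLA-B*08:01 served as the MHC class I read-out. CRISPR-engineered C25cl48 human myoblasts received 4.0 ng/ml IFN-beta plus compound for 24 hrs, with an 11-point, 1:3 series topping at 46 uM final.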
# [8] = target: Calcium and integrin-binding protein 1 (Homo sapiens) (UniProt Q99828); test: Primary qHTS for Identification of Calcium Integrin Binding Protein 1 (CIB1) Competitor (AID 1508620);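 further: GST tagged CIB1 binding a fluorescein labelled alphaIIb integrin peptide tracer; top concentration of the series differs between compounds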
# Procedure, shortened: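 Fluorescence polarization competition: CIB1-GST (1 uM final) preincubated with compound 15 min at room temperature, then FITC-labeled alphaIIb peptide (100 nM final) added for another 15 min. Polarization read at Ex 480/Em 540.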
# [9] = Validation qHTS assay for inhibitors of Activation Induced Cytidine Deaminase (AID): UDG Counterscreen signal (AID 1347427)
# Procedure, shortened: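 Counterscreen read of UDG activity (2 U/mL, 4/3x) in the FRET deamination format with AID (1 uM, 4/3x), DJC20/DJC23 substrates (250 nM, 4x), 4 h at room temperature. NaOH stop, fluorescence at 560 ex/665 em.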
# [10] = target: Single-stranded DNA cytosine deaminase (Homo sapiens) (UniProt Q9GZX7); test: Validation qHTS assay for inhibitors of Activation Induced Cytidine Deaminase (AID): AID signal (AID 1347429)
# Single-stranded DNA cytosine deaminase (Homo sapiens), sequence (Q9GZX7 whole entry, looked up): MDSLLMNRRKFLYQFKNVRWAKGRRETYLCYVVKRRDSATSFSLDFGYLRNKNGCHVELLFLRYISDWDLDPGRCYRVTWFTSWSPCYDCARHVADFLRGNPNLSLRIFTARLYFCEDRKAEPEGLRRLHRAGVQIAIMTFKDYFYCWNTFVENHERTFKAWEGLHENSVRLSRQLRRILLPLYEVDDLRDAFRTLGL
# Procedure, shortened: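 Fluorescence at 540 nm excitation and 590 nm emission reports ssDNA cytosine deamination by AID, with UDG in the same well. Compound-treated reactions ran 4 hr at room temperature with DJC20/DJC23 substrate, followed by 30 min NaOH treatment.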
# [11] = Primary qHTS for inhibitors of La Crosse Virus (LACV) - induced cell death in SH-SY5Y cells (AID 1508616);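 further: top concentration of the series differs between compounds; higher means more rescue of cells from virus-induced death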
# Procedure, shortened: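 Protection against LACV-induced cell death is scored in SH-SY5Y cells exposed to compounds and virus (0.01 MOI) for 6 days. Data normalized to virus-infected DMSO wells and virus-free DMSO wells.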
structure (smiles),measurement,setting,value
C[C@@H](NCc1cc2ccccc2[nH]1)c1cccc2ccccc12,Potency,[1],inactive
same,outcome,[2],inactive
same,Potency,[3],95.2 nM (active)
same,Potency,[4],10700 nM (active)
same,Potency,[5],16600 nM (active)
same,Potency,[6],14800 nM (active)
CC(C)C[C@H](NC(=O)[C@@H](NC(=O)c1cccc(-c2ccccc2)n1)[C@@H](C)O)B(O)O,Potency,[7],64.1 nM (active)
same,outcome,[2],inactive
same,Potency,[5],29 nM (active) and 32.3 nM (active)
same,Potency,[6],18.3 nM (active) and 22.9 nM (active)
CON=C(C(=O)N[C@@H]1C(=O)N2C(C(=O)O)=C(CSC(=O)c3ccco3)CS[C@H]12)c1csc(N)n1,Potency,[8],inactive
same,outcome,[2],inactive
C=CC(=O)N1CCc2ccc(-n3c(=O)ccc4cnc5ccc(-c6cnn(C)c6)cc5c43)cc21,Potency,[7],806 nM (active)
same,Potency,[5],363 nM (active)
same,Potency,[6],323 nM (active)
O=C(O)CCCCCC(=O)NN=C1CCCC1,Potency,[7],inactive
same,outcome,[2],inactive
same,Potency,[5],inactive
same,Potency,[6],inactive
C=CC(=O)Nc1cccc(Nc2nc(NC3CCC(N(C)C)CC3)nc3c2ncn3C(C)C)c1 (configuration not stated),Potency,[8],inactive
O=C(O)C=Cc1ccc(Cn2ccnc2)cc1,Potency,[8],inactive
Cc1cnn(C)c1C(=O)Nc1cc(Nc2ccc3c(C=Cc4ccccn4)n[nH]c3c2)ccc1F,Potency,[8],inactive
C#C[C@]1(O)CC[C@@H]2[C@@H]3CCC4=CC(=O)CC[C@@H]4[C@H]3CC[C@@]21CC,Potency,[8],inactive
same,outcome,[2],inactive
CC(=O)ON=C1C(c2c(O)[nH]c3cc(Br)ccc23)=Nc2ccccc21,Potency,[8],inactive
CC(C=CC1=C(C)CCCC1(C)C)=CC=CC(C)=CC(=O)Nc1ccc(O)cc1,Potency,[8],inactive
NC(=O)Nc1cc(-c2ccc(CN3CCOCC3)cc2)sc1C(N)=O,Potency,[7],7390 nM (active)
same,outcome,[2],inactive
same,Potency,[5],662 nM (active)
same,Potency,[6],372 nM (active)
CN(N=O)C(=O)N[C@H]1C(O)OC(CO)[C@@H](O)[C@H]1O (some centres not stated),Potency,[8],inactive
O=c1[nH]c(=O)n([C@H]2C[C@@H](O)[C@@H](CO)O2)cc1C=CBr,outcome,[9],inactive
same,outcome,[10],inactive
same,outcome,[11],inactive
same,Potency,[8],inactive
same,outcome,[2],inactive
COc1ccc2cc([S+]([O-])Cc3ncc(C)c(OC)c3C)nc2c1,outcome,[9],inactive
same,outcome,[10],inactive
same,outcome,[11],inactive
same,Potency,[8],inactive
CNC(=O)c1cccc(-c2ccc3c(N4CCOC[C@H]4C)nc(N4CCOC[C@H]4C)nc3n2)c1,Potency,[8],inactive
Cn1cnc(=N)c2[nH]cnc21,Potency,[7],inactive
same,outcome,[2],inactive
same,Potency,[5],inactive
same,Potency,[6],inactive
N#CC(=Cc1ccc(O)c(O)c1)C(=O)NCc1ccccc1,Potency,[8],inactive
O=C1NCCc2[nH]c(-c3ccncc3)cc21,Potency,[7],2080 nM (active)
same,outcome,[2],inactive
same,Potency,[5],2350 nM (active)
same,Potency,[6],1320 nM (active)
CCOC(=O)[C@H](CCc1ccccc1)N[C@@H](C)C(=O)N1[C@@H](C(=O)O)C[C@H]2CCC[C@@H]21,Potency,[8],inactive
NC(=O)c1ncn([C@@H]2O[C@H](CO)[C@@H](O)[C@@H]2O)c1N,Potency,[8],inactive
OCCN1C[C@H](O)[C@@H](O)[C@H](O)[C@@H]1CO,Potency,[8],inactive
NS(=O)(=O)OC[C@@H]1C[C@@H](n2ccc3c(N[C@H]4CCc5ccccc54)ncnc32)C[C@H]1O,Potency,[8],inactive
CC1(C)[C@H](O[C@H]2O[C@H](C(=O)O)[C@@H](O)[C@H](O)[C@H]2O[C@@H]2O[C@H](C(=O)O)[C@@H](O)[C@H](O)[C@H]2O)CC[C@@]2(C)[C@H]1CC[C@]1(C)[C@H]2C(=O)C=C2[C@H]3C[C@@](C)(C(=O)O)CC[C@]3(C)CC[C@]21C,Potency,[8],inactive
COC1=C(OC)C(=O)C(CC=C(C)CCC=C(C)CCC=C(C)CCC=C(C)CCC=C(C)CCC=C(C)CCC=C(C)CCC=C(C)CCC=C(C)CCC=C(C)C)=C(C)C1=O,Potency,[8],inactive
Nc1nc(=O)n([C@H]2C[C@H](O)[C@@H](CO)O2)cc1F,Potency,[7],inactive
same,outcome,[2],inactive
same,Potency,[5],11.8 nM (active)
same,Potency,[6],14.8 nM (active)
COc1ccnc2[nH]cc(C(=O)C(=O)N3CCN(C(=O)c4ccccc4)C[C@@H]3C)c12,Potency,[8],inactive
CC[C@H]1OC(=O)[C@H](C)[C@@H](O[C@H]2C[C@@](C)(OC)[C@@H](O)[C@H](C)O2)[C@H](C)[C@@H](O[C@@H]2O[C@@H](C)C[C@H](N(C)C)[C@@H]2O)[C@](C)(O)C[C@@H](C)C(=O)[C@H](C)[C@@H](O)[C@]1(C)O,Potency,[8],inactive
